Data on 111 compounds can be found in PubChem BioAssay AID2546 (National Center for Advancing Translational Sciences (NCATS), 2010).

Hit rate of the full screen: of about 310,000 compounds, about 11,000 (3.5%) were called active. Where a call stands in place of a potency, no number is given. Inconclusive results (about 8%) are left out. This is one part of a sample in which actives are shown more often than they occur. Unmarked numbers belong to inactive results. Calls follow the shape of the dose curve; as a rule, active = well fitted inhibition curve with a large enough effect; inconclusive = small, poorly fitted or top-dose-only effect, or effect the other way; inactive = flat fitted curve, though single readings scatter.
Potency is read from the fitted curve at half-maximal effect.

This test can be described thus: VP16 counterscreen qHTS for inhibitors of ROR gamma transcriptional activity.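 Also: Gal4-VP16 expression switched on by copper sulfate through the metallothionein promoter; nearly all actives have a fitted effect of over 50% in size.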 The conditions noted are these: Drosophila S2 Gal4-VP16 UAS-luciferase, luminescence, 20 h; series mostly up to 53.6 µM. For orientation: The purpose of a counterscreen is to sort out artefacts and off-target activity.
Regarding `O=C(NNc1cc(Cl)ccc1Cl)c1cccnc1Cl`, the Potency result was “inactive”.

Turning to `NC(=O)CC(NC(=O)Cc1ccc(Br)cc1)c1ccc(NC2CC3CCC2C3)c([N+](=O)[O-])c1` (stereo unspecified), the Potency entry was “inactive”.

On to `CN(CCO)c1ccc(/C=N/Nc2nncc3ccccc23)cc1`, for which the Potency is 11.2 µM (active).

Take `O=C(CSCc1ccccc1)N1CCc2ccccc21`: the Potency entry is “inactive”.

In the case of `CCc1ccc(-n2c(=S)sc3c(=O)n(-c4ccccc4OC)c(=S)[nH]c32)cc1`, the Potency result was “inactive”.

For the compound `CCOC(=O)N1CCN(C(=O)COc2ccc(Cl)cc2C)CC1`, the Potency entry was “inactive”.

For the compound `O=c1cc(-c2ccc(O)c(O)c2)oc2cccc(O)c12`, the Potency is 12.6 µM (active).

With `CCCOc1ccc(C(=O)NCCc2ccccc2)cc1`, the Potency is 14.1 µM (active).

Consider `O=C(Nc1cc(N2CCOCC2)ncn1)NC1(C(F)(F)F)Oc2ccc(Cl)cc2O1` (stereo unspecified), for which the Potency was 15.8 µM (active).

On to `COCCNc1nc(-n2nc(C)cc2C)nc2sc3c(c12)CCCC3`, for which the Potency is 3.16 µM (active).

Turning to `COCCN1CCN(C(=O)c2cc(COc3ccc(F)cc3Cl)on2)CC1`, the Potency entry is “inactive”.

In the case of `O=C(Cn1c(NCCO)nc2ccccc21)c1ccc(Cl)cc1Cl`, the Potency entry was “inactive”.

As to `Cc1ccc(CNC(=O)Cc2cn(C)c3ccccc23)cc1`, the Potency result was “inactive”.

As for `O=C(Nc1ccc(N2CCOCC2)c(Cl)c1)c1ccc(S(=O)(=O)N2CCOCC2)cc1`, the Potency result was “inactive”.

In the case of `O=c1c2cc([N+](=O)[O-])ccc2nc2n1CCC2`, the Potency entry is “inactive”.

For `CNC(=O)C1CCN(S(=O)(=O)c2c(C)noc2/C=C/c2cccc(C)c2)CC1`, the Potency entry is “inactive”.

For `O=c1[nH][nH]c(=O)c2cc(N3CCCC3)ccc12`, the Potency result is “inactive”.

Take `COCCCNC(=O)[C@H]1N2C(=O)c3ccccc3C2SC1(C)C` (stereo partly specified): the Potency result was “inactive”.

On to `CCCOc1ccccc1C1CC(=O)Nc2cc3c(cc21)OCO3` (stereo unspecified), for which the Potency is 14.1 µM (active).

With `C/C(=N\NC(=O)c1ccccc1C)c1ccc(N2CCOCC2)cc1`, the Potency entry is “inactive”.

With `COCCN1C(=O)C(=O)/C(=C(/O)c2ccc(S(=O)(=O)N3CCOCC3)cc2)C1c1ccc(O)c(OC)c1` (stereo unspecified), the Potency entry was “inactive”.

Regarding `Cc1cc(C(C)(C)C)n2nc(C)c(-c3ccccc3)c2n1`, the Potency entry is “inactive”.

In the case of `CCC(=O)c1ccc(OCC(=O)Nc2ccc3nc(C)sc3c2)cc1`, the Potency result is “inactive”.

On to `CC(=O)Nc1ccc(C(=O)N(C2=NC(C)CS2)c2ccc(Cl)cc2)cc1` (stereo unspecified), for which the Potency entry was “inactive”.

Turning to `Cc1cccc(C(=O)NCC(=O)OCC(=O)N2CC3(C)CC2CC(C)(C)C3)c1` (stereo unspecified), the Potency entry is “inactive”.

`CCOC(=O)C(C)n1cnc2c(nnn2-c2cccc(OC)c2)c1=O` (stereo unspecified): the Potency entry is “inactive”.

Regarding `CSc1nc2ccccc2c(=O)n1Cc1ccc(F)cc1`, the activity, negative = inhibition was 7.17% [at 10 µM].

Consider `O=C(Nc1cccc(Cl)c1N1CCOCC1)c1cccnc1`, for which the Potency entry was “inactive”.

As to `COc1ccc(Nc2cc(C)nc(-n3nc(C)cc3C)n2)cc1`, the Potency was 1.12 µM (active).

With `CCc1ccc(N(CC(=O)Nc2sc3c(c2C(=O)OC)CCCC3)S(C)(=O)=O)cc1`, the Potency entry was “inactive”.

Regarding `Cc1cc(NC(=O)COc2ccc(Cl)cc2Cl)n(CCC#N)n1`, the Potency entry is “inactive”.

Consider `Cc1cccc(NC(=S)N2CCC(O)CC2)c1C`, for which the Potency result is “inactive”.

As for `CCN(CC)c1ccc(C(=O)NNC(=O)CCc2nc3ccccc3c(=O)[nH]2)cc1`, the Potency entry is “inactive”.

For `CN(c1ccccc1)S(=O)(=O)c1cc(C(=O)Nc2nc3ccccc3[nH]2)ccc1Cl`, the Potency was 3.16 µM (active).

Regarding `COc1ccccc1-c1nc(N2CCN(C)CC2)c2ccccc2n1`, the Potency entry was “inactive”.

For the compound `Cc1cc(F)ccc1NC(=S)NCCc1ccccc1`, the Potency is 5.62 µM (active).

Consider `Oc1ccccc1/C=N/n1c(-c2cccs2)n[nH]c1=S`, for which the Potency entry was “inactive”.

Consider `Cc1cc(C(=O)N/N=C/c2cc([N+](=O)[O-])cc(C)c2O)n[nH]1`, for which the Potency is 14.1 µM (active).

Regarding `Cc1ccc(C2CCN(C(=S)Nc3cccc(Cl)c3)C2)cc1` (stereo unspecified), the Potency is 12.6 µM (active).

On to `Cc1cc(Cl)ccc1NC(=S)NCCCN1CCCC1=O`, for which the Potency entry was “inactive”.

As for `O=C(c1cc(C(F)(F)F)cc(C(F)(F)F)c1)N1CCC[C@@]2(CCN(c3ccccn3)C2)C1`, the Potency entry was “inactive”.

Take `O=C(Nc1sc2c(c1C(=O)O)CCC2)c1ccccc1F`: the Potency result was “inactive”.

As for `O=C1CCC(C(=O)N2CCN(c3ccccc3Cl)CC2)CN1CC1CCCCC1` (stereo unspecified), the Potency result is “inactive”.

In the case of `O=C(Nc1ccc(NC(=O)c2ccccc2F)cc1)c1ccccc1F`, the Potency result was “inactive”.

In the case of `O=S(=O)(Nc1ccccc1Cl)c1cccc2nsnc12`, the Potency result is “inactive”.

`Cn1c(Cn2nnc3ccccc32)nnc1SCC(=O)c1ccccc1F`: the Potency was 7.08 µM (active).

For `S=C(NCc1ccc(Cl)cc1)NC12CC3CC(CC(C3)C1)C2`, the Potency is 3.16 µM (active).

For the compound `CCOc1nc(-c2ccc(OC)cc2)ccc1-c1noc(-c2cc(OC)c(OC)c(OC)c2)n1`, the Potency entry was “inactive”.

With `CCOC(=O)c1ccc(NC(=O)c2cc(=O)[nH]c3ccccc23)cc1`, the Potency result was “inactive”.

As to `O=C(Nc1cccc(-c2nc3ccccc3[nH]2)c1)c1ccc(C(=O)Nc2cccc(-c3nc4ccccc4[nH]3)c2)cc1`, the Potency was 2.82 µM (active).

As for `O=C(Nc1ccc(Cl)cn1)Nc1cccs1`, the Potency is 14.1 µM (active).

Take `Cc1ccc(S(=O)(=O)c2c[nH]c3ccc(C)cc3c2=O)cc1`: the Potency result is “inactive”.

As for `CCc1ccc(-c2nnn(Cc3nn[nH]n3)n2)cc1`, the Potency result is “inactive”.

Consider `CCOC(=O)CSc1ccccn1`, for which the Potency entry is “inactive”.

Regarding `CCOc1ccc2[nH]c(=O)c(CN(CCCO)S(=O)(=O)c3ccc(F)cc3)cc2c1`, the Potency entry is “inactive”.

As for `COc1ccc(-c2cc(C(F)(F)F)nc(S(C)(=O)=O)n2)cc1OC`, the Potency was 5.62 µM (active).

As to `Cc1ccc(SCCSc2ncccn2)cc1`, the Potency entry is “inactive”.

Regarding `COc1ccc(CN(C)C(=O)c2cc(-c3ccc(C)cc3C)nc3ccccc23)c(OC)c1OC`, the Potency entry is “inactive”.

Take `CC(C)c1ccc(S(=O)(=O)NC2CCCC2)cc1`: the Potency result is “inactive”.

As for `Cc1ccc(C(=O)N/C(=C\c2cn(S(=O)(=O)N(C)C)c3ccccc23)C(=O)N2CCCC2)cc1`, the Potency entry was “inactive”.

For the compound `COc1ccccc1Cc1nc(-c2ccc(C)cc2)no1`, the Potency entry was “inactive”.

`COc1ccc(CCNC(=O)C(=O)NCC2OCCN2S(=O)(=O)c2ccc(OC)c(C)c2)cc1` (stereo unspecified): the Potency entry was “inactive”.

In the case of `Cc1ccc(-n2[nH]c(C)c(/C=N/NC(=O)c3cccc([N+](=O)[O-])c3)c2=O)cc1C`, the Potency is 0.891 µM (active).

In the case of `CCC(C)(C)NC(=O)C(c1ccc(O)cc1)N(Cc1ccco1)C(=O)CCC(=O)Nc1ccccn1` (stereo unspecified), the Potency entry is “inactive”.

In the case of `Cc1ccc(NC(=S)Nc2ncccc2C)c(C)c1`, the Potency is 7.08 µM (active).

For `CCOC(=O)/C(C#N)=C/c1ccc(N2CCCCC2)cc1`, the Potency entry was “inactive”.

Take `CSc1ncc(C(=O)Nc2ccc(C)cc2C)c(C)n1`: the Potency result is “inactive”.

Regarding `COCCCNC(=S)NNC(=O)C(O)(c1ccccc1)c1ccccc1`, the Potency result is “inactive”.

`O=C(CSc1ncn[nH]1)Nc1nsc(-c2ccccc2)n1`: the Potency entry was “inactive”.

Consider `CCOc1ccc(N(CC(=O)NCCc2ccc(F)cc2)S(=O)(=O)c2ccccc2)cc1`, for which the Potency result is “inactive”.

With `COc1cccc(/C=C2\C=C(c3ccc(C)cc3)OC2=O)c1OC(C)=O`, the Potency result is “inactive”.

Regarding `Cc1cc(C)c(SCCc2ccncc2)c(C)c1`, the Potency is 11.2 µM (active).

For `O=S1(=O)CCO[C@H]2Cc3ccccc3[C@H]2N1Cc1ccccc1`, the Potency result is “inactive”.

As for `CCOc1c(Cl)cc(/C=N/O)cc1OC`, the Potency entry is “inactive”.

With `O=C(CSc1ccc(-c2ccc(Br)cc2)nn1)NCC1CCCO1` (stereo unspecified), the Potency entry was “inactive”.

As to `COc1ccc2[nH]c(=O)c(CN(Cc3cccnc3)S(=O)(=O)c3ccccc3F)cc2c1`, the Potency entry is “inactive”.

As for `COc1ccc(C=C(C#N)C#N)c(CSc2ccccn2)c1`, the Potency is 15.8 µM (active).

In the case of `Fc1cc(F)c2nc(N3CCOCC3)sc2c1`, the Potency entry was “inactive”.

As to `COc1ccccc1NC(=O)CN(c1ccccc1OC)S(=O)(=O)c1ccccc1`, the Potency result was “inactive”.

With `CCC(C(=O)OC)n1cnc2scc(-c3ccc(C)cc3)c2c1=O` (stereo unspecified), the Potency result was “inactive”.

Take `CCOC(=O)c1c(NC(=O)c2ccc(Br)o2)sc2c1CCCC2`: the Potency entry is “inactive”.

Take `CC(C)OCCCNC(=O)c1cc(Sc2ccc(F)cc2)nc2ccccc12`: the Potency entry is “inactive”.

Turning to `Cc1cccc(NC(=S)NCCc2ccc(F)cc2)c1C`, the Potency was 6.31 µM (active).

For the compound `COc1cc(Nc2nc3ccc(Cl)cc3n3cnnc23)cc(OC)c1OC`, the Potency entry was “inactive”.

Take `COc1ccc(S(=O)(=O)Nc2cccnc2)c(Cl)c1Cl`: the Potency entry is “inactive”.

Consider `COc1ccc(OCC(=O)NNC(=O)c2ccc(-c3ccccc3)cc2)cc1`, for which the Potency result is “inactive”.

`CCOc1ccc(-n2c(SCC(=O)OC)nc3sc4c(c3c2=O)CCN(C)C4)cc1`: the Potency entry is “inactive”.

For `CCC(=O)c1ccc(OC(=O)/C=C/c2cc(OC)c(OC)c(OC)c2)cc1`, the Potency entry is “inactive”.

For the compound `O=c1[nH]c(N2CCN(Cc3ccc4c(c3)OCO4)CC2)nc2c1CCCC2`, the Potency entry is “inactive”.

For the compound `Cc1cccc(NC(=S)N2CCCC(c3nc4ccccc4[nH]3)C2)c1` (stereo unspecified), the activity, negative = inhibition is 5.42% [at 10 µM].

As to `COc1ccc2cc(S(=O)(=O)Nc3ccccn3)ccc2c1`, the Potency result is “inactive”.

Take `COc1ccc(C(=O)NC(=S)NC2CCCCC2)cc1`: the Potency is 6.31 µM (active).

For the compound `COC(=O)c1cc(NC(=O)Cc2ccccc2[N+](=O)[O-])ccc1Cl`, the Potency entry is “inactive”.

For `C/C(=N\NC(=O)Cc1ccc(F)cc1)c1ccc(F)cc1`, the Potency result is “inactive”.

On to `O=C(O)/C=C/c1ccc2c(c1)OCCO2`, for which the Potency result was “inactive”.

As for `COc1cc(OC)c(/C=N/NC(=O)c2ccc([N+](=O)[O-])cc2)cc1Br`, the Potency result was “inactive”.

As for `COc1ccc(C(=O)Nc2ccc(C3(C#N)CCCC3)cc2)cc1OC`, the Potency result is “inactive”.

As for `COc1cccc(C(=O)NNC(=O)c2cccc(F)c2)c1`, the Potency entry was “inactive”.

As to `CC(CC(=O)N1CCN(c2ccccc2)CC1)S(=O)(=O)c1ccc2c(c1)NC(=O)CS2` (stereo unspecified), the Potency result is “inactive”.

For `NC(=O)N1CCc2ccccc21`, the Potency result was “inactive”.

Take `Cc1cccnc1CCNC(=O)C1CCC(=O)N(Cc2cccc(F)c2)C1` (stereo unspecified): the Potency entry was “inactive”.

Consider `CCCc1nnc(NC(=O)CCC(=O)N2CCN(S(=O)(=O)c3ccc(OC)cc3)CC2)s1`, for which the Potency entry was “inactive”.

With `O=C(Nc1ccccc1)OCc1cc(-c2ccc(Cl)cc2)on1`, the Potency result was “inactive”.

Consider `Cc1cc(C)c(NC(=O)CN2CCCCCC2)c(C)c1`, for which the Potency result is “inactive”.

As for `NS(=O)(=O)c1ccc(CCNC(=O)c2nc(CS(=O)(=O)c3ccc(Cl)cc3)no2)cc1`, the Potency entry is “inactive”.

For the compound `O=C(O)c1ccccc1C(=O)NC1=NN(c2ccccc2)CC1`, the Potency result was “inactive”.

For the compound `Cc1cccc(NS(=O)(=O)c2ccc(C(=O)NCC(C)(C)N3CCOCC3)cc2)c1C`, the Potency entry is “inactive”.

Turning to `O=C(c1ccco1)N(Cc1nc2ccccc2c(=O)[nH]1)C1CCCC1`, the Potency is 8.91 µM (active).

As for `Cc1ccc(S(=O)(=O)NC(=O)c2cccc(C)c2)cc1`, the Potency entry is “inactive”.

For the compound `COc1ccc(C(=O)NC(C)c2nccs2)cc1OC1CCN(C(C)C)CC1` (stereo unspecified), the Potency entry was “inactive”.

For `Cc1[nH]n(C(N)=S)c(=O)c1N=Nc1ccc(Cl)cc1Cl`, the Potency is 2.82 µM (active).
